Five compounds from PubChem BioAssay can be followed below.

Results filed as inconclusive are left out. The source made the active and inactive calls. Rule as the data show it, unless noted: active = percent of DMSO control GFP below about 86%; inactive = the rest, inconclusive results apart.

A short description of experiment [1]: yeast TOR pathway RPL19A-GFP modulators, primary screen, cell-based, S. cerevisiae, multiplex flow cytometry (AID 1862).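 Also: lower values mimic rapamycin by blocking the RPL19A rise seen in DMSO cells.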 As to conditions: S. cerevisiae RPL19A-GFP strain, flow cytometry fluorescence, 3 h; at 10 µM; stronger effect = lower value. (A flow cytometer gives signals particle by particle.)
Experiment [2] can be described thus: modulators of MEP2-GFP levels in yeast, primary screen, S. cerevisiae, multiplex flow cytometry (AID 1867;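 active = GFP response, as percent of the DMSO control, above the screen-wide mean plus 3 SD, about 139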;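 also: median GFP channel fluorescence of barcode-gated MEP2-GFP cells measured by flow cytometry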). The note with it: S. cerevisiae MEP2-GFP strain, 3 h, at 10 µM, stronger effect = higher value, 100% means same as DMSO wells.
A short description of experiment [3]: modulators of CIT2-GFP expression in yeast, primary screen, S. cerevisiae, GFP fusion, multiplex flow cytometry (AID 1870;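 active = percent response above a set limit, the screen-wide mean plus 3 SD, cut at about 130% in these data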;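 also: barcoded CIT2-GFP strain pooled with four other GFP strains with rapamycin as positive control; median GFP fluorescence per well over plate mean of DMSO wells so 100% = DMSO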). The note with it: 3 h, at 10 µM, stronger effect = higher value.
Experiment [4] in a line: modulators of LAP4-GFP expression in yeast, primary screen, S. cerevisiae, multiplex flow cytometry (AID 1873;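 active = GFP signal, as percent of the solvent control, above the screen mean plus 3 SD, about 149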). The note with it: 3 h, at 10 µM, stronger effect = higher value.
The nature of experiment [5]: modulators of AGP1-GFP expression in yeast TOR pathway, primary screen, cell-based, multiplex flow cytometry, S. cerevisiae (AID 1887;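 active = GFP signal above the screen-wide mean plus 3 SD, that is over about 124.5% of the solvent control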;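 also: AGP1-GFP fusion strain of S. cerevisiae within a five-strain barcoded multiplex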). As to conditions: 3 h, at 10 µM, stronger effect = higher value.
The nature of experiment [6]: inhibitors of CD8+ T cell-vesicle binding, pilot screen, LFA-1/ICAM-1 modulator project, MLPCN validation set, flow cytometry (AID 2523;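 active = response below a set limit, under 55% cells CD8-positive and vesicle-bound, and CD8 cells' 90th-percentile brightness under 279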;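 as to vesicle binding response: mean PE anti-B7-1 fluorescence of CD8+ cells relative to row control; 100% = QL9-loaded vesicles with DMSO vehicle in the same plate row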). As to conditions: 2C mouse CD8+ T cells, at 7 µM, stronger effect = lower value; double positive events: measured here: CD8+/vesicle+ event percentage.
For experiment [7], the target named is Integrin beta-1 (Homo sapiens) + Integrin alpha-4 (Homo sapiens) (UniProt P13612+P05556). Description: inhibition of HUTS-21 binding to VLA-4, pilot screen, VLA-4 allosteric modulator project, U937 cells, HUTS-21 mAb, flow cytometry, validation set (AID 2674;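 active = inhibition above 50%, about 3 SD of the validation set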;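 also: antibody binding induced by the VLA-4 ligand LDV present at three times its Kd; 0% = LDV ligand with antibody and no compound and 100% = antibody without LDV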). As to conditions: HUTS-21 LIBS mAb binding, at 6.7 µM, stronger effect = higher value, binding induced by LDV ligand.

Experiment [8] in a line: superoxide lowering in aged yeast cells, pilot screen, validation compound set (AID 2706;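 active = superoxide response below 65% of plate, a cut near 3 SD across the whole screen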;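 also: yeast exposed to compound for one week at 30 degrees C before staining; 100% = mean of all compound wells on the same plate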). The note with it: S. cerevisiae aging, superoxide DHE fluorescence; at 10 µM; stronger effect = lower value.
Experiment [9] addresses Beta-adrenergic receptor kinase 1 (Homo sapiens) (UniProt P25098). The experiment in a line: GRK2 binders displacing RNA aptamer, biochemical, validation, human GRK2, bead flow cytometry (AID 488806;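 active = aptamer binding inhibition above 30%, about 3 SD of noise from non-fluorescent compounds; inactive = inhibition at or below 30%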). As to conditions: bead-bound GRK2, FAM-aptamer displacement, at 10 µM, stronger effect = higher value.
For experiment [10], the target named is Beta-2 adrenergic receptor (Homo sapiens) (UniProt P07550). Description: beta2AR agonists driving receptor internalization, pilot screen, cell-based, FAP fluorogen, flow cytometry, validation set (AID 504459;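 active = percent response above 42, roughly 3 SD of non-fluorescent test compounds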;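 also: agonist-driven loss of surface beta2AR via internalization measured by FAP dye flow cytometry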). The note with it: Am2.2-beta2AR cells, FAP surface receptor flow cytometry; at 10 µM; stronger effect = higher value.
Experiment [11] addresses AP-2 complex subunit beta (Homo sapiens) (UniProt P63010). The experiment in a line: inhibitors of arrestin peptide binding to AP2, pilot screen, biochemical, validation set, GST-AP2 beads, flow cytometry (AID 504541;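 active = inhibition above 54%, about 3 SD of non-fluorescent compounds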;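 also: AP2 carries R879A mutation and is captured from E. coli lysate; bead-bound FITC arrestin peptide fluorescence measuring arrestin peptide binding to AP2; 0% = DMSO wells and 100% = excess unlabeled arrestin peptide control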). The note with it: FITC arrestin peptide, at 10 µM, stronger effect = higher value, AP2 beta2 appendage fragment, R879A mutant.
Experiment [12] can be described thus: yeast V-ATPase proton transport modulators, S. cerevisiae, pHLuorin, HTS validation (AID 504600; in the data active = response above about 15%;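 also: plate controls were DMSO for no effect and reference compound for full effect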). The note with it: S. cerevisiae pHLuorin cytosolic pH, at 10 µM, stronger effect = higher value.
Experiment [13] relates to anti-desmoglein-3 scFv antibody binding to human DSG3. Description: inhibitors of anti-DSG3 scFv binding to DSG3, pilot screen, biochemical, validation compound set, bead-based, flow cytometry (AID 588368;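 active = binding below the plate cutoff, the plate median minus 3 SD, with a reading above zero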;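 also: signal is the median channel fluorescence of bead-bound GFP antibody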). As to conditions: Protein G beads, DSG3-Fc, scFv-GFP binding, at 10 µM, stronger effect = lower value.
The nature of experiment [14]: inhibitors of fungal efflux pumps CDR1, CDR2, MDR1, pilot screen, validation compound set, multiplex, phenotypic (AID 588506;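 active = efflux inhibition above 0.42, the validation set average plus 4 SD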;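 also: Nile Red retained in cells so higher fluorescence means more efflux inhibition; 0 = negative control wells and 1 = enniatin B 25 µM full block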). As to conditions: S. cerevisiae pump-expressing triplex, Nile Red efflux flow cytometry; at 10 µM; stronger effect = higher value; the pumps come from Candida albicans.
For experiment [15], the target named is ATP-binding cassette sub-family B member 6 (Homo sapiens) (UniProt Q9NP58). The experiment in a line: ABCB6 transporter inhibitors, pilot screen, K562-ABCB6 cells, flow cytometry, validation set (AID 588550;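 active = inhibition above the screen-wide mean plus 3 SD, about 51%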;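 also: 0% = DMSO wells and 100% = benzethonium chloride 70 µM positive control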). The note with it: K562-ABCB6 porphyrin accumulation, 1 h, at 10 µM, stronger effect = higher value.
A short description of experiment [16]: promoters of myeloid differentiation in arrested cells, primary screen, cell-based, GFP/MAC1 double positive, flow cytometry, validation set (AID 588685;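 active = differentiation response of at least 50%, scaled between solvent and reference control, from cells with both markers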;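 also: compound exposure lasts four days before antibody staining and flow analysis; 0% = DMSO wells and 100% = 5 µM fulvestrant positive control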). The note with it: ER-HoxA9 marrow cells, stronger effect = higher value, normalized: vehicle 0, fulvestrant 100.

In general, inhibition refers to the relative decrease from the control value, in per cent.

Chain of Beta-adrenergic receptor kinase 1 (Homo sapiens) (P25098 whole entry, looked up): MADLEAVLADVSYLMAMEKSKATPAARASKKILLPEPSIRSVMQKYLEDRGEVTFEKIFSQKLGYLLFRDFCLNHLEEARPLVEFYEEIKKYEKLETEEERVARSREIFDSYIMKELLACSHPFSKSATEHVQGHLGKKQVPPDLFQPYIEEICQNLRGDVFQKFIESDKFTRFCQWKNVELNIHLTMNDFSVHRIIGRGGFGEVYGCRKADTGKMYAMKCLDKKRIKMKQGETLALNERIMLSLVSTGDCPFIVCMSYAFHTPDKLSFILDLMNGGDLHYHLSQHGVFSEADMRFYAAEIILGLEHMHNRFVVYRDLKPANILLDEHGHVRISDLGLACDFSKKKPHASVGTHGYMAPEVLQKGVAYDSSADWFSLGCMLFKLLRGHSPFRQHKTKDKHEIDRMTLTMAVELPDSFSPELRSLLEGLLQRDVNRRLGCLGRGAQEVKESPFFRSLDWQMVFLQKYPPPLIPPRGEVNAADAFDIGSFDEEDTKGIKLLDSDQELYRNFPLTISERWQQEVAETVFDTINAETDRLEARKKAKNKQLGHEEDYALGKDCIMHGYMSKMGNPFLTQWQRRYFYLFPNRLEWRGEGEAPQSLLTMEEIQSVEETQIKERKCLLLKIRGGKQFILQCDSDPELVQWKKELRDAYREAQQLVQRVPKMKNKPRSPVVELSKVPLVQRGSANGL
Chain of AP-2 complex subunit beta (Homo sapiens) (P63010 whole entry, looked up, the tested form may be a part, one chain of several): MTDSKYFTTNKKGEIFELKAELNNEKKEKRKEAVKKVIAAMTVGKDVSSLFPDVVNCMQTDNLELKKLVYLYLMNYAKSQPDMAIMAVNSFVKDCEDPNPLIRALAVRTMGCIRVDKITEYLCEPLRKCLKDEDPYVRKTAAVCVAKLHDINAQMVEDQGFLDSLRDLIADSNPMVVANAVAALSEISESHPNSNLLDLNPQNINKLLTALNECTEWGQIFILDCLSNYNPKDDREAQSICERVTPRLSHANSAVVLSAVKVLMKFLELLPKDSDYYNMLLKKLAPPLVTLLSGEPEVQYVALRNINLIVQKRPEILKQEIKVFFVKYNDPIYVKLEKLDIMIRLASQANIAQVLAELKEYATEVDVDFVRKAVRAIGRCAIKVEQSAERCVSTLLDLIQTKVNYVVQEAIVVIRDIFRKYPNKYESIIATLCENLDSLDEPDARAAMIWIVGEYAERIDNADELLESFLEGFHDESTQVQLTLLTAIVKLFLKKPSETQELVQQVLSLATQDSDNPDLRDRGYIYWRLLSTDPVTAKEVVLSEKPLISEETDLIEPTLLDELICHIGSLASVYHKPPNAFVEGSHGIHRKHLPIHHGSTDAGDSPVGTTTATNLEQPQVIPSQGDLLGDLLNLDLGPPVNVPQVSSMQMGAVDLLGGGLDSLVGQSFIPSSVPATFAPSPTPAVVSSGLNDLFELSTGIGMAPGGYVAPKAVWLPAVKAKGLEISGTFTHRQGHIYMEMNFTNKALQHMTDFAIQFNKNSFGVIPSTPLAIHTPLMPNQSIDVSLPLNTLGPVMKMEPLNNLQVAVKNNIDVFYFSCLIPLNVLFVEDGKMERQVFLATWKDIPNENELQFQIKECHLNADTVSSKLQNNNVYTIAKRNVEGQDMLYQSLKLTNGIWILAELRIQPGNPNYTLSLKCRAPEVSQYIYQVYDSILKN
Chain of ATP-binding cassette sub-family B member 6 (Homo sapiens) (Q9NP58 whole entry, looked up): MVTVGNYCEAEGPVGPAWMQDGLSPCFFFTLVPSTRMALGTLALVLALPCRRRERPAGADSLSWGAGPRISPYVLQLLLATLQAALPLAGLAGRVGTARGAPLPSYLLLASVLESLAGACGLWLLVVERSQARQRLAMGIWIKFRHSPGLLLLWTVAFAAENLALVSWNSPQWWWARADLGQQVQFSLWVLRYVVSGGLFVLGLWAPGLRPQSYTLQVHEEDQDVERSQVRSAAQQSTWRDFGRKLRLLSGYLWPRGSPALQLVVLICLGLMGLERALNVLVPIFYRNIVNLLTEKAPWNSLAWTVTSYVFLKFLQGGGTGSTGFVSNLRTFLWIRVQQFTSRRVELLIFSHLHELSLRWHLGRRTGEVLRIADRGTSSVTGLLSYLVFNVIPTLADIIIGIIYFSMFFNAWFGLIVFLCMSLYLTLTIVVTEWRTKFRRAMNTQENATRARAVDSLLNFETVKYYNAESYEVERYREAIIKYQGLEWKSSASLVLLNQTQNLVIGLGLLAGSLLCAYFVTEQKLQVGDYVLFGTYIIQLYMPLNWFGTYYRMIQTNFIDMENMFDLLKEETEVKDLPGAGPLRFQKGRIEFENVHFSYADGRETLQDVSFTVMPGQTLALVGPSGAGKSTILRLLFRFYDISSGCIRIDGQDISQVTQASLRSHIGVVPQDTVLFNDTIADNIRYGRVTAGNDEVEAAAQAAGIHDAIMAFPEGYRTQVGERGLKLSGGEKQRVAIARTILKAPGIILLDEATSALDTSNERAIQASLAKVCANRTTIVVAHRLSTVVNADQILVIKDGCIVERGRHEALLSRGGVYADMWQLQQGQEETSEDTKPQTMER
Chain of Integrin beta-1 (Homo sapiens) + Integrin alpha-4 (Homo sapiens) (P05556 whole entry, looked up): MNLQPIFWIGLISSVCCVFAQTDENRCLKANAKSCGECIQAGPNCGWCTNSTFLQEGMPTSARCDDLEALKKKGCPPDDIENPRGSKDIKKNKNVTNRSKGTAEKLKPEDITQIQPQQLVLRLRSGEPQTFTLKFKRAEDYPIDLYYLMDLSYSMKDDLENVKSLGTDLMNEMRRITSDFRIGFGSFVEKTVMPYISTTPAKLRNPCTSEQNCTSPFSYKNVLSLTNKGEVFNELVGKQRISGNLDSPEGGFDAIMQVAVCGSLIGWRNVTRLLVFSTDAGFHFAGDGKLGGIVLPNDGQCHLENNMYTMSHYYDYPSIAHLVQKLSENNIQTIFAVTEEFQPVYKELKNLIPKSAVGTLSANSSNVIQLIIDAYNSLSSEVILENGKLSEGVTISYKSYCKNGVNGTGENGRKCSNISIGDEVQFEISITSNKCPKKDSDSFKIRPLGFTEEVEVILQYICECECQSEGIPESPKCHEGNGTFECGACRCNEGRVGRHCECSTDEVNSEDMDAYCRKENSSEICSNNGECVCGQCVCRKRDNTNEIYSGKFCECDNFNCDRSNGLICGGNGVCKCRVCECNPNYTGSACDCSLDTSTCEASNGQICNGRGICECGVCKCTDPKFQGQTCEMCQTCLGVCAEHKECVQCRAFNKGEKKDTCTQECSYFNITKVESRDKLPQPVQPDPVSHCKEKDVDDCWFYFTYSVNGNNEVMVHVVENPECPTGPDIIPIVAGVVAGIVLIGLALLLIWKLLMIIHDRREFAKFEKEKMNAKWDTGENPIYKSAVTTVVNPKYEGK
Chain of Integrin beta-1 (Homo sapiens) + Integrin alpha-4 (Homo sapiens) (P13612 whole entry, looked up): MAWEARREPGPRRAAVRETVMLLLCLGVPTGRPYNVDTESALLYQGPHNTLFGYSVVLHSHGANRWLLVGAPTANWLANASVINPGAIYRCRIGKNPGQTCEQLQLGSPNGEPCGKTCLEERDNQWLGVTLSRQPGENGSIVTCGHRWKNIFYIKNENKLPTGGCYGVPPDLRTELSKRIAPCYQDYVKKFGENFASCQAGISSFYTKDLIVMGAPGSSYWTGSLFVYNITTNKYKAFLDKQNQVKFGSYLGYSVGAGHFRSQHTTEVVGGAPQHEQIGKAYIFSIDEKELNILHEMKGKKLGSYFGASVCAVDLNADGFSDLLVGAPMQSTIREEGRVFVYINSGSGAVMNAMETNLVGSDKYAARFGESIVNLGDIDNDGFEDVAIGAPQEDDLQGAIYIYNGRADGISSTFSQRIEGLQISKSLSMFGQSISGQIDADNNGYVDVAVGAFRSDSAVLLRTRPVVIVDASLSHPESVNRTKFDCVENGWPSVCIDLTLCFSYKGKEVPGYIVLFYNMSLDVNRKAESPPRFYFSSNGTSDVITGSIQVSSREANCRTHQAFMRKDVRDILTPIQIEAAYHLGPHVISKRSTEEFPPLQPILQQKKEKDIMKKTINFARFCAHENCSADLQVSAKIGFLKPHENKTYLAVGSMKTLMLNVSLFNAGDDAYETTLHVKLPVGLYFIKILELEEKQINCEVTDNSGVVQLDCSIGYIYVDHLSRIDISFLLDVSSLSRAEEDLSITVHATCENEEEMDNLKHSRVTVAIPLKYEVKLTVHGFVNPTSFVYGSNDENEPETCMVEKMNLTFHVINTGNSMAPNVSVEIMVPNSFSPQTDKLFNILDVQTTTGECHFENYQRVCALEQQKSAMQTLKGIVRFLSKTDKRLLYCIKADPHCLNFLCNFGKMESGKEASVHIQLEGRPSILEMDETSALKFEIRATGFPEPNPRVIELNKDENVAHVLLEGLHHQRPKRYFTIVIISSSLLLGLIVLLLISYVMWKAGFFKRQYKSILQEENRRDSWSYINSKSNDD
Chain of Beta-2 adrenergic receptor (Homo sapiens) (P07550 whole entry, looked up): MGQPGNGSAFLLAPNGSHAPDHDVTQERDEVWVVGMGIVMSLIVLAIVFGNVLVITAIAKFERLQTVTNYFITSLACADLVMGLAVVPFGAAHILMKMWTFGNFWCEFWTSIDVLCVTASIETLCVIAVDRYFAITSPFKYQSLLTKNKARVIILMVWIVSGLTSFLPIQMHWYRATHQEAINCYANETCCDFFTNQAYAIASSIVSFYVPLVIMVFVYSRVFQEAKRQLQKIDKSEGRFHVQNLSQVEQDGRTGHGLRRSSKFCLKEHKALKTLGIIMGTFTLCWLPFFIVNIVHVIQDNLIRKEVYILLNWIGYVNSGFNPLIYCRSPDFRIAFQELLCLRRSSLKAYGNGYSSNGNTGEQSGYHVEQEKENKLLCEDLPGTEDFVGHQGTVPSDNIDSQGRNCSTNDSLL

In the case of `O=C(Cc1ccccc1)NNC(=O)Cc1ccccc1`, the percent of DMSO control GFP in experiment [1] is 101% (inactive). Besides, the GFP response vs DMSO in experiment [2] is 108% (inactive); in [4] it was 94% (inactive). Moreover, the percent response of DMSO control in experiment [3] is 102% (inactive). Besides, in [5], the GFP response, % of DMSO was 98.9% (inactive). This compound returned a double positive events in experiment [6] of 63.3%. In addition, the vesicle binding response in experiment [6] is 224% (inactive). Also, the results for the inhibition in experiment [7], in [11] and in experiment [15] were -5.64% (inactive), 53.7% (inactive) and 2% (inactive), respectively. Besides, the superoxide response (% of plate) in [8] is 113% (inactive). The aptamer binding inhibition in experiment [9] is -1% (inactive). The response in experiment [10] is -7.57% (inactive); in experiment [12], -12.3% (inactive). Moreover, the binding (% of control) in experiment [13] is 91.9% (inactive). Besides, the efflux inhibition (fraction of control) in experiment [14] is 0.27 (inactive). For the same compound, the differentiation response in [16] is 24.7% (inactive).
In the case of `CSc1ccc(/C=N/N2CCN(Cc3ccc(C)cc3C)CC2)cc1`, the percent of DMSO control GFP in experiment [1] is 100% (inactive). For the same compound, the GFP response vs DMSO in experiment [2] is 99.7% (inactive); in experiment [4], 97% (inactive). Moreover, in experiment [3], the percent response of DMSO control was 110% (inactive). The GFP response, % of DMSO in [5] was 96.3% (inactive). Also, the double positive events in experiment [6] worked out at 61.9%. Further, the vesicle binding response in experiment [6] was 118% (inactive). The inhibition in [7] was -5.11% (inactive); in [11] it was 7.81% (inactive); in [15] it was 25% (inactive). The superoxide response (% of plate) in experiment [8] is 97.2% (inactive). The aptamer binding inhibition in [9] was -2% (inactive). For the same compound, the response in experiment [10] was 6.9% (inactive); in experiment [12] it was 4.06% (inactive). The binding (% of control) in [13] is 103% (inactive). For the same compound, the efflux inhibition (fraction of control) in [14] was 0.22 (inactive). Further, the differentiation response in experiment [16] is 11.5% (inactive).
On to `CC(=O)N[C@@H](CS)C(=O)O`, for which the percent of DMSO control GFP in experiment [1] is 101% (inactive). Besides, the GFP response vs DMSO in experiment [2] was 111% (inactive); in experiment [4], 131% (inactive). Besides, the percent response of DMSO control in experiment [3] was 95.8% (inactive). The GFP response, % of DMSO in [5] is 101% (inactive). For the same compound, the double positive events in experiment [6] came out at 64.2%. Also, the vesicle binding response in experiment [6] is 159% (inactive). In addition, the inhibition was -3.16% (inactive) in experiment [7], -18.7% (inactive) in experiment [11] and 19% (inactive) in experiment [15]. Besides, in experiment [8], the superoxide response (% of plate) was 89.1% (inactive). In addition, in [9], the aptamer binding inhibition is 5% (inactive). Also, the response in experiment [10] was 7.69% (inactive); in [12], 0.13% (inactive). Besides, the binding (% of control) in [13] was 104% (inactive). Also, the efflux inhibition (fraction of control) in [14] is -0.03 (inactive). Further, in experiment [16], the differentiation response was 7.2% (inactive).
In the case of `Cc1csc(N)n1`, in experiment [1], the percent of DMSO control GFP was 101% (inactive). Also, the GFP response vs DMSO in experiment [2] was 105% (inactive); in [4], 86.9% (inactive). Moreover, the percent response of DMSO control in experiment [3] was 114% (inactive). The GFP response, % of DMSO in experiment [5] is 101% (inactive). Further, the double positive events in experiment [6] was determined as 69.2%. In experiment [6], the vesicle binding response was 201% (inactive). The inhibition in [7] was -7.12% (inactive); in experiment [11] it was 5.92% (inactive); in [15], 12% (inactive). The superoxide response (% of plate) in experiment [8] was 87% (inactive). Also, in [9], the aptamer binding inhibition was -1% (inactive). Further, the figures for the response in experiment [10] and in experiment [12] were 4.23% (inactive) and -1.8% (inactive), respectively. Also, the binding (% of control) in experiment [13] is 105% (inactive). In addition, in experiment [14], the efflux inhibition (fraction of control) is -0.31 (inactive). Further, the differentiation response in experiment [16] is 9.01% (inactive).
With `Cn1c([N+](=O)[O-])cnc1COC(N)=O`, in [1], the percent of DMSO control GFP was 92.8% (inactive). The GFP response vs DMSO in experiment [2] is 136% (inactive); in experiment [4], 83.6% (inactive). For the same compound, in experiment [3], the percent response of DMSO control is 103% (inactive). In addition, the GFP response, % of DMSO in experiment [5] is 88.9% (inactive). Further, the double positive events in [6] turned out to be 62.7%. The vesicle binding response in experiment [6] was 157% (inactive). Moreover, the inhibition was 8.4% (inactive) in experiment [7], -5.93% (inactive) in [11] and 11% (inactive) in experiment [15]. In addition, in experiment [8], the superoxide response (% of plate) is 98.7% (inactive). In addition, the aptamer binding inhibition in experiment [9] was 4% (inactive). For the same compound, the response in [10] is 5.28% (inactive); in [12] it was -3.52% (inactive). In experiment [13], the binding (% of control) was 105% (inactive). For the same compound, the efflux inhibition (fraction of control) in experiment [14] is -0.35 (inactive). Besides, in [16], the differentiation response is -3.28% (inactive).
